Source: PubChem BioAssay (Tox21)
Values joined by “and” are separate entries in the source; they are usually repeats but may differ in a detail not shown here. Equal values may be shown once. Records with an inconclusive call do not appear. A call without a number means that no potency is given here. A structure can be active in one record and inactive in another. Active and inactive are the calls of the source. Unless noted, calls come from the whole dose curve; as a rule, active = well fitted curve in the direction sought with a large enough effect in the repeat runs; inconclusive = weak or mixed curves; inactive = no such curve, though single readings can be large; an effect the other way counts as inactive or inconclusive.

Columns and labels:
[1] = qHTS assay to identify small molecule agonists of the sonic hedgehog signaling (Shh) pathway (AID 1259368; calls by dose curve;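 note: NIH/3T3-derived 3T3Gli1-Luc cells carrying a stable Gli1-driven firefly luciferase reporter; series mostly up to about 92 µM; nearly all actives have a fitted effect of over 15% in size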)
Outline: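 NIH/3T3-derived 3T3Gli1-Luc cells with stably integrated Gli1-driven firefly luciferase, 2,000 cells/well, compounds added after 4 hr. Incubated 24 hr at 37C, 5% CO2; luminescence read after 30 min with luciferase reagent at room temperature.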

[2] = qHTS assay to identify small molecule antagonists of the sonic hedgehog signaling (Shh) pathway (AID 1259369; calls by dose curve; note: nearly all actives have a fitted effect of over 45% in size; note: potency is the fitted concentration of half-maximal effect)
Outline: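 NIH/3T3-derived Gli1-Luc reporter cells plated 4 h, dosed with compound, then stimulated with conditioned medium for 24 h at 37 C. Firefly luciferase luminescence read after 30 min with detection reagent at room temperature.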

[3] = biological target: Estrogen receptor beta (Homo sapiens) (UniProt Q92731); assay: qHTS assay to identify small molecule agonists of the estrogen receptor beta (ER-beta) signaling pathway (AID 1259377; active = well fitted activation curve with a large enough effect in the signal ratio in the repeat runs, not every such curve was filed as active; the % refers to the signal ratio)
Outline: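 ER-beta-UAS-bla HEK293T cells in medium with 2% charcoal-stripped FBS were exposed to compounds for 16 h at 37C. Beta-lactamase reporter activity was read as fluorescence after 2 h with LiveBLAzer B/G FRET substrate at room temperature.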

[4] = qHTS assay to identify small molecule agonists of the androgen receptor (AR) signaling pathway in the presence of an antagonist - cell viability counter screen (AID 1259379); note: nearly all actives have a fitted effect of over 25% in size; note: potency is the fitted concentration of half-maximal effect;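 for activity change, negative = cytotoxicity: MDA-kb2 human breast cancer cells carrying an MMTV luciferase reporter; series mostly up to about 92 µM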
Outline: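 MDA-kb2 cells (MMTV-luciferase, AR/GR), 3,000/well, 5 h attachment, then 3.0 µM nilutamide (final) and compounds at 15 concentrations. Viability by CellTiter-Fluor fluorescence after 16 h at 37 °C, 0% CO2, in the reporter wells.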

[5] = qHTS assay to identify small molecule agonists of the estrogen receptor beta (ER-beta) signaling pathway - cell viability counter screen (AID 1259380); note: nearly all actives have a fitted effect of over 30% in size; note: potency is the fitted concentration of half-maximal effect
Outline: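 ER-beta-UAS-bla HEK293T cells in medium with 2% charcoal-stripped FBS, pre-incubated 6 hr, then treated 16 hr at 37C. Cytotoxicity read in the same wells by CellTiter-Glo luminescence after 30 min at room temperature.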

[6] = qHTS assay to identify small molecule agonists of the estrogen receptor alpha (ER-alpha) signaling pathway in the presence of an antagonist - cell viability counter screen (AID 1259386);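 note: cells exposed to compounds for 22 h at 37 °C before the viability read; nearly all actives have a fitted effect of over 30% in size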; note: potency is the fitted concentration of half-maximal effect; for activity change, negative = cytotoxicity: series mostly up to about 92 µM
Outline: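 Cell viability in VM7Luc4E2 cells (endogenous full-length ER-alpha) measured by CellTiter-Fluor fluorescence in the same wells as the luciferase screen. Cells pre-cultured 5 days in charcoal-stripped serum, then treated 22 h with compounds at 15 concentrations plus 10.0nM ICI-182,780.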

[7] = biological target: Progesterone receptor (Homo sapiens) (UniProt P06401); assay: qHTS assay to identify small molecule agonists of the progesterone receptor (PR) signaling pathway (AID 1346784; calls by dose curve; note: nearly all actives have a fitted effect of over 30% in size)
Outline: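 PR-UAS-bla HEK 293T cells (beta-lactamase reporter under UAS) in 2% charcoal-stripped FBS, dosed with 23 nL compound after 6 hr, incubated 16hr at 37C. LiveBLAzer B/G FRET substrate added, fluorescence read after 2 hours.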

[8] = biological target: Progesterone receptor (Homo sapiens) (UniProt P06401); assay: qHTS assay to identify small molecule antagonists of the progesterone receptor (PR) signaling pathway (AID 1346795; active = well fitted inhibition curve with a large enough effect in the signal ratio in the repeat runs, not every such curve was filed as active; the % refers to the signal ratio; note: potency is the fitted concentration of half-maximal effect)
Outline: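 PR-UAS-bla HEK293T cells with beta-lactamase reporter under UAS control, in 2% charcoal-stripped FBS, treated with compounds plus 1 nM promegestone (R5020, final) for 16 hr at 37C. Read-out: FRET beta-lactamase substrate fluorescence after 2 hr at room temperature.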

[9] = qHTS assay to identify small molecule antagonists of the progesterone receptor (PR) signaling pathway - cell viability counter screen (AID 1346798); note: series mostly up to about 92 µM; nearly all actives have a fitted effect of over 50% in size
Outline: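 PR-UAS-bla HEK293T cells, 3,000/well in 2% charcoal-stripped FBS medium, dosed with compounds plus R5020 agonist and incubated 16 h at 37C. Viability then measured in the same wells by CellTiter-Glo luminescence after 30 min at RT.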

[10] = qHTS assay to identify small molecule agonists of the progesterone receptor (PR) signaling pathway - cell viability counter screen (AID 1346799; calls by dose curve; note: nearly all actives have a fitted effect of over 45% in size; note: potency is the fitted concentration of half-maximal effect)
Outline: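 Counter screen in the PR-UAS-bla HEK293T wells (2% charcoal-stripped FBS, 16 h compound exposure at 37 C) after the bla read. CellTiter-Glo added, 30 min at room temperature, luminescence read as cell viability.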

[11] = qHTS assay to identify small molecule antagonists of the TGF-beta/Smad signaling pathway - cell viability counter screen (AID 1346824); note: nearly all actives have a fitted effect of over 50% in size
Outline: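 SBE-bla HEK 293T cells, incubated overnight, then compound plus 0.25 ng/mL TGF-beta1 (stock added) for 5 hr at 37 C. Viability was read in the same wells by CellTiter-Glo luminescence after 30 min at room temperature.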

[12] = qHTS assay to identify small molecule agonists of the TGF-beta/Smad signaling pathway - cell viability counter screen (AID 1346829); note: nearly all actives have a fitted effect of over 45% in size; note: potency is the fitted concentration of half-maximal effect; for activity change, negative = cytotoxicity: top concentration of the series differs between compounds
Outline: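 Luminescence from CellTiter-Glo, read after a 30 min room-temperature incubation, gives cell viability of SBE-bla HEK 293T cells treated 5 hr with compounds at 37 C.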

[13] = qHTS assay to identify small molecule agonists of the TGF-beta/Smad signaling pathway (AID 1346859; active = well fitted activation curve with a large enough effect in the signal ratio in the repeat runs, not every such curve was filed as active; the % refers to the signal ratio; note: series mostly up to about 77 µM)
Outline: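 SBE-bla HEK293T cells plated overnight, then compound exposure for 5 h at 37 C. Beta-lactamase reporter read with LiveBLAzer B/G FRET substrate after 2 h at room temperature, fluorescence at 405 nm excitation, 460/530 nm emission.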

[14] = biological target: Thyrotropin-releasing hormone receptor (Homo sapiens) (UniProt P34981); assay: qHTS assay to identify small molecule antagonists of the thyrotropin-releasing hormone receptor (TRHR) signaling pathway (AID 1346877; active = well fitted inhibition curve with a large enough effect in the repeat runs, not every such curve was filed as active; note: series mostly up to about 51 µM)
Outline: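 TRHR-expressing HEK293 cells loaded with calcium dye for 2 h at 37 C; compounds pre-incubated 5 min at room temperature before TRH challenge at 1 nM final. Intracellular calcium fluorescence read kinetically for 3 min; 15 concentrations in triplicate.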

[15] = qHTS assay to identify small molecule antagonists of the estrogen receptor beta (ER-beta) signaling pathway - cell viability counter screen (AID 1259382); note: nearly all actives have a fitted effect of over 55% in size; note: potency is the fitted concentration of half-maximal effect;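 for activity change, negative = cytotoxicity: HEK293T cells carrying ER-beta-UAS-bla reporter stimulated with estradiol; series mostly up to about 92 µM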
Outline: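 ER-beta-UAS-bla HEK293T cells in 2% charcoal-stripped FBS medium, treated with compound plus 1 nM 17-beta-estradiol for 16 h at 37C. Viability read by CellTiter-Glo luminescence after 30 min at room temperature in the same wells.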

[16] = biological target: Estrogen receptor (Homo sapiens) (UniProt P03372); assay: qHTS assay to identify small molecule agonists of the estrogen receptor alpha (ER-alpha) signaling pathway in the presence of an antagonist (AID 1259383; calls by dose curve; note: top concentration of the series differs between compounds; nearly all actives have a fitted effect of over 15% in size)
Outline: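 VM7Luc4E2 cells express endogenous full-length ER-alpha with an ERE-luciferase reporter and were hormone-deprived for 5 days. Compounds at 15 concentrations were added with 10.0nM ICI-182,780 for 22hr at 37C. Luminescence was read with ONE-Glo.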

[17] = qHTS assay to identify small molecule agonists or antagonists of the thyroid stimulating hormone receptor (TSHR) signaling pathway - wild type cell line counter screen (AID 1259384; calls by dose curve)
Outline: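 Wild-type Hek293 cells, 800/well, 18 h at 37C, then compound with Ro20-1724 for 30 min RT. cAMP by HTRF (cAMP-d2/anti-cAMP cryptate), 1 h RT, fluorescence read. 15 concentrations, triplicates.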

[18] = biological target: Thyrotropin receptor (Homo sapiens) (UniProt P16473); assay: qHTS assay to identify small molecule antagonists of the thyroid stimulating hormone receptor (TSHR) signaling pathway (AID 1259385; calls by dose curve; note: nearly all actives have a fitted effect of over 20% in size)
Outline: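 TSHR-HEK293 cells (800/well) plated 18 h, then compounds with Ro20-1724 and TSH at 1.5 ng/mL final, 30 min at room temperature. cAMP quantified by HTRF (cAMP-d2/anti-cAMP-cryptate, 1 h); 15 concentrations in triplicate.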

[19] = biological target: Androgen receptor (Homo sapiens) (UniProt P10275); assay: qHTS assay to identify small molecule agonists of the androgen receptor (AR) signaling pathway in the presence of an antagonist (AID 1259381; calls by dose curve; note: nearly all actives have a fitted effect of over 15% in size)
Outline: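 MDA-kb2 cells carrying MMTV-luciferase (AR/GR responsive), 3,000 cells/well, co-treated with 3.0 uM nilutamide final. Compounds at 15 concentrations, 16 hr at 37C without CO2. Luciferase luminescence read after 30 min with ONE-Glo.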

Androgen receptor (Homo sapiens), sequence (P10275 whole entry, looked up): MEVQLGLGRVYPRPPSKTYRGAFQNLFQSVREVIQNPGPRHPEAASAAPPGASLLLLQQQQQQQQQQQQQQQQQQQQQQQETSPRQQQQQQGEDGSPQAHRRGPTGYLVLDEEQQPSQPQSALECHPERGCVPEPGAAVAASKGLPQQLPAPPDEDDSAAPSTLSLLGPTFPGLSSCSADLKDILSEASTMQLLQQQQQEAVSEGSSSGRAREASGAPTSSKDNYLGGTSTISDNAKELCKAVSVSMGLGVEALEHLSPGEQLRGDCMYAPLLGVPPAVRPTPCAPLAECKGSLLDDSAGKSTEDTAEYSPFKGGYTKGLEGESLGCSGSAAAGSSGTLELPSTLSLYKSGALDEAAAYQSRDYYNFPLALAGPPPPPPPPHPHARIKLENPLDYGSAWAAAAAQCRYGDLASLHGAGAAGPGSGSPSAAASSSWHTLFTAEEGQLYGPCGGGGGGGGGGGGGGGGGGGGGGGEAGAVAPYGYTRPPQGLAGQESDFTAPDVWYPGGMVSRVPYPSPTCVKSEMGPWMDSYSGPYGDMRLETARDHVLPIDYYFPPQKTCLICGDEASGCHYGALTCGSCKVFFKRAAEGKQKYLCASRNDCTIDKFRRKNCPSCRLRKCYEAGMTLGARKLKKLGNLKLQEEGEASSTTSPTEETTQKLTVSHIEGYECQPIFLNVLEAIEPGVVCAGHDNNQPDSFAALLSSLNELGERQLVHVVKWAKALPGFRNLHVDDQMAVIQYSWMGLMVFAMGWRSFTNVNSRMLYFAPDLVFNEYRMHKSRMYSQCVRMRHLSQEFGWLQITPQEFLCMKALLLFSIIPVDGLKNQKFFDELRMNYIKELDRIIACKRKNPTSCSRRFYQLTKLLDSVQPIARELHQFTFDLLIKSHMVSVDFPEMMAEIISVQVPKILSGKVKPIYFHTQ
Progesterone receptor (Homo sapiens), sequence (P06401 whole entry, looked up): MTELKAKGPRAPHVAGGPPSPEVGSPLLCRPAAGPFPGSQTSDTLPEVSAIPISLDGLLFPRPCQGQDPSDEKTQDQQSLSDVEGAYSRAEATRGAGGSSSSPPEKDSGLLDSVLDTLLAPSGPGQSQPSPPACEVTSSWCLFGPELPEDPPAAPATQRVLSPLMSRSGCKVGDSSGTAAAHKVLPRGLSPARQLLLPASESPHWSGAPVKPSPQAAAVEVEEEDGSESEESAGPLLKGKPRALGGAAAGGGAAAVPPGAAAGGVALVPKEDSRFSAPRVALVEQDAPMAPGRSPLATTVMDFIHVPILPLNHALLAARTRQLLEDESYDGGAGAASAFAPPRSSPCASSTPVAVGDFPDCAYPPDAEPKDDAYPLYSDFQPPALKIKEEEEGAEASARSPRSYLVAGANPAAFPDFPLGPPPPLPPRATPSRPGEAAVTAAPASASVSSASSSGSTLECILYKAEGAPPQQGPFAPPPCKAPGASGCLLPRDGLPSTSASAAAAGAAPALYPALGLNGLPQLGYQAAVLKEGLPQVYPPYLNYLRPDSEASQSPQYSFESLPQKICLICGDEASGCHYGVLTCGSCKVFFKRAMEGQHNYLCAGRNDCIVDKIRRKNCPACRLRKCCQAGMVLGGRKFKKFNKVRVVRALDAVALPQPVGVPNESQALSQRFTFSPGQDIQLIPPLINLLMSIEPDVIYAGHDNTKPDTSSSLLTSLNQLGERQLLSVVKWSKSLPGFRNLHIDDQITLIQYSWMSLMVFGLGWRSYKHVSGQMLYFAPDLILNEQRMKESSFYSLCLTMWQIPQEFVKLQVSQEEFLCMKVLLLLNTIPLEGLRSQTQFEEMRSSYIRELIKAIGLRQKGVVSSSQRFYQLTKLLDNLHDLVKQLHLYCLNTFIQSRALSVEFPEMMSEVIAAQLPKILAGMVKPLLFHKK
Thyrotropin-releasing hormone receptor (Homo sapiens), sequence (P34981 whole entry, looked up): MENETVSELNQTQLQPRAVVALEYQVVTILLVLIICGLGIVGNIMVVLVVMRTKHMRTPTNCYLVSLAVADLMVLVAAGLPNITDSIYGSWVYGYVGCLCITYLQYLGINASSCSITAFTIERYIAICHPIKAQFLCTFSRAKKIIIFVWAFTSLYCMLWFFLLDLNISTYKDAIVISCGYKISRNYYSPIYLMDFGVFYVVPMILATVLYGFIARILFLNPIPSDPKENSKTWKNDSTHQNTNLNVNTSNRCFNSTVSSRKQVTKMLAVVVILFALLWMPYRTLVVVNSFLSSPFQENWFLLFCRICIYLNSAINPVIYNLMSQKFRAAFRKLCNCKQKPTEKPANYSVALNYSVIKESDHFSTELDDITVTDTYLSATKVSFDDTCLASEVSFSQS
Estrogen receptor beta (Homo sapiens), sequence (Q92731 whole entry, looked up): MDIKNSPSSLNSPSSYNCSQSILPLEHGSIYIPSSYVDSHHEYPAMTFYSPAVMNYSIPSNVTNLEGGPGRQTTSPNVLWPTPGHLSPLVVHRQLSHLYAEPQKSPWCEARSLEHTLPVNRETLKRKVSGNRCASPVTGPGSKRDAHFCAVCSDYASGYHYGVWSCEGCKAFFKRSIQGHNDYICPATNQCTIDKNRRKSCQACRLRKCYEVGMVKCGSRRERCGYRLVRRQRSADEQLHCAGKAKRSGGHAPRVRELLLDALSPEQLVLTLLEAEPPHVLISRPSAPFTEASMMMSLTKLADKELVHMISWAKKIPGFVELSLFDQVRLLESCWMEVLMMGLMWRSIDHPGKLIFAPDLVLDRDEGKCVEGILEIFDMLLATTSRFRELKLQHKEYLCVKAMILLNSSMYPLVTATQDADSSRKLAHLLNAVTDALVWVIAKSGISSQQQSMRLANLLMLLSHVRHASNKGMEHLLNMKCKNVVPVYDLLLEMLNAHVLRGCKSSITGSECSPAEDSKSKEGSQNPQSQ
Thyrotropin receptor (Homo sapiens), sequence (P16473 whole entry, looked up): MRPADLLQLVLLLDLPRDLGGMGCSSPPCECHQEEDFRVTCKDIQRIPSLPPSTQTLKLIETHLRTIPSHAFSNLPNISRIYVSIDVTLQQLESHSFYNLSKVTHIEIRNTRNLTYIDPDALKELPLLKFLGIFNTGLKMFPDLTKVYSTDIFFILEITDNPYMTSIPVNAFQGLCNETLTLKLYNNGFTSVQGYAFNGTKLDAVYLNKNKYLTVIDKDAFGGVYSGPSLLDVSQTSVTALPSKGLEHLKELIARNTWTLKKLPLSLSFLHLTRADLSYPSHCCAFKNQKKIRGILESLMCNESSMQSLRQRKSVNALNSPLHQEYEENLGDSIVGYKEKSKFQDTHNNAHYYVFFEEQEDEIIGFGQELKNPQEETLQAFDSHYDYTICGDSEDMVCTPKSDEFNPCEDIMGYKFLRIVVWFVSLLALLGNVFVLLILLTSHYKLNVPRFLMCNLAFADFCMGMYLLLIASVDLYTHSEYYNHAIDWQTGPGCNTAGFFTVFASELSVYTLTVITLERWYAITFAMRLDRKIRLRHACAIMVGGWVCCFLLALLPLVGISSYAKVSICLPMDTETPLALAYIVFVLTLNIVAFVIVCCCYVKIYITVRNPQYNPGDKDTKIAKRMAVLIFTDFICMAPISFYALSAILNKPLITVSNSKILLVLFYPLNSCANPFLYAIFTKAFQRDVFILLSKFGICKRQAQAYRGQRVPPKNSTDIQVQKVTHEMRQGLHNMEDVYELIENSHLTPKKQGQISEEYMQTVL
Estrogen receptor (Homo sapiens), sequence (P03372 whole entry, looked up): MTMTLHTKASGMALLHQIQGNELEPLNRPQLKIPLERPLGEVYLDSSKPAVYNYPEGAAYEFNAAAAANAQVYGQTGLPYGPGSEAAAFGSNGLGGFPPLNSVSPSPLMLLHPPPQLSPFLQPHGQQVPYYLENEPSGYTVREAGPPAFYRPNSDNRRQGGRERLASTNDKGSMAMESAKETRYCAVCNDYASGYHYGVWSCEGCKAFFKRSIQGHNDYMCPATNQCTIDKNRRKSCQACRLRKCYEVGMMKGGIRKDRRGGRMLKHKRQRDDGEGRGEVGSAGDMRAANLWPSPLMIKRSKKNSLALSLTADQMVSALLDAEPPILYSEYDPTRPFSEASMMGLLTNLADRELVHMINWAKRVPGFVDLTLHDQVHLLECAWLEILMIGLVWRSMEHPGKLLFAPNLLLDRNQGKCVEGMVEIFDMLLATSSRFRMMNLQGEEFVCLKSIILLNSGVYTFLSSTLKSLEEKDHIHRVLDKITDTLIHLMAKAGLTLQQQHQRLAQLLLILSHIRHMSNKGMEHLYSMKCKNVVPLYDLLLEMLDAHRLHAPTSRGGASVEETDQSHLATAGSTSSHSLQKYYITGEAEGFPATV

| SMILES | outcome [1] | Potency [2] | Potency [3] | Potency [4] | Potency [5] | Potency [6] | Potency [7] | Potency [8] | Potency [9] | Potency [10] | Potency [11] | Potency [12] | outcome [13] | outcome [14] | Potency [15] | Potency [16] | activity change, negative = cytotoxicity [10] | outcome [17] | outcome [18] | Potency [19] |
| --- | --- | --- | --- | --- | --- | --- | --- | --- | --- | --- | --- | --- | --- | --- | --- | --- | --- | --- | --- | --- |
| O=C(O)c1ccc([N+](=O)[O-])cc1 | inactive | inactive | inactive | inactive | inactive | inactive | inactive | inactive | inactive | inactive | inactive | inactive | inactive | inactive | – | – | – | – | – | – |
| CCC(=O)O | inactive | inactive | – | inactive | inactive | inactive | – | – | inactive | – | inactive | inactive | inactive | – | inactive | inactive | -3.72% [at 19 µM] (inactive) | – | – | – |
| CS(=O)(=O)c1ccc([C@@H](O)[C@@H](CO)NC(=O)C(Cl)Cl)cc1 | inactive | inactive | – | inactive | inactive | inactive | inactive | inactive | inactive | inactive | inactive | inactive | inactive | – | inactive | inactive | – | – | – | – |
| CC#C[C@]1(O)CC[C@H]2[C@@H]3CCC4=CC(=O)CCC4=C3[C@@H](c3ccc(N(C)C)cc3)C[C@@]21C | inactive | – | inactive | inactive | – | inactive | inactive | – | inactive | inactive | inactive | inactive | – | inactive | inactive | inactive | – | inactive | inactive | – |
| CC1(C)CC(N=C=O)CC(C)(CN=C=O)C1 (centres undefined) | inactive | inactive | – | inactive | inactive | inactive | inactive | inactive | inactive | inactive | inactive | inactive | inactive | inactive | – | inactive | – | inactive | inactive | – |
| CCCCCCCCCCCCN | inactive | inactive | – | inactive | inactive and 30.6 µM (active) | inactive | inactive | inactive | inactive | inactive | – | inactive and 21.9 µM (active) | inactive | inactive | 54.5 µM (active) and inactive | – | – | inactive | inactive | – |
| CCCCCCCCCC(=O)O | inactive | inactive | – | inactive | inactive | inactive | inactive | inactive | inactive | inactive | inactive | inactive | inactive | inactive | inactive | – | – | inactive | inactive | inactive |
| Oc1c(Cl)cc(Cl)c(Cl)c1Cl | inactive | 48.6 µM (active) | inactive | inactive | – | inactive | – | inactive | inactive | – | inactive | inactive | inactive | inactive | – | inactive | – | inactive | inactive | – |
| CC1CC(OC(=O)c2ccccc2O)CC(C)(C)C1 (centres undefined) | inactive | 27 µM (active) and inactive | – | inactive | inactive | inactive | inactive | – | inactive | inactive | inactive | inactive | inactive | inactive | inactive | – | – | inactive | inactive | – |
| CC(C)n1c(/C=C/[C@@H](O)C[C@@H](O)CC(=O)O)c(-c2ccc(F)cc2)c2ccccc21 | inactive | – | – | inactive | 13.7 µM (active) and 4.73 µM (active) | inactive | inactive | – | – | 0.77 µM (active) | inactive | inactive | inactive | inactive | – | – | – | – | – | – |
| c1ccc2ccccc2c1 | inactive | inactive | – | inactive | inactive | inactive | inactive | inactive | inactive | inactive | inactive | inactive | inactive | inactive | – | inactive | – | inactive | inactive | – |
| O=c1c(-c2ccc(O)cc2)coc2cc(O)ccc12 | inactive | 13.5 µM (active) and 19.3 µM (active) | – | inactive | – | inactive | inactive | inactive | inactive | inactive | inactive | inactive | inactive | – | inactive | – | – | inactive | inactive | inactive |
| CN(C)c1ccc(C(=N)c2ccc(N(C)C)cc2)cc1 | inactive | 2.4 µM (active) and 11.7 µM (active) | inactive | 30.3 µM (active) and 26.3 µM (active) | – | 30.3 µM (active) and 20.9 µM (active) | inactive | – | inactive | – | inactive | inactive | inactive | inactive | inactive | inactive | – | inactive | inactive | – |
| Oc1ccc2ccccc2c1 | inactive | 5.58 µM (active) and 9.69 µM (active) | – | inactive | inactive | inactive | inactive | 48.6 µM (active) | inactive | inactive | inactive | inactive | inactive | – | inactive | – | – | inactive | inactive | inactive |
| C=C(C)C(=O)OCCCCCC | inactive | inactive | – | inactive | inactive | inactive | inactive | inactive | inactive | inactive | inactive | inactive | inactive | inactive | – | inactive | – | inactive | inactive | – |
